# Test results as given in ChEMBL document CHEMBL3988442, “University of Dundee, Small-Polar-MMV Screening Library” (2021).
# For some of these results: Measured potencies and affinities stand elsewhere.
# Tests used:
# Design in all cases: scale not given: direction of the effect not stated beside the values
# [1] = target: Protein translocase subunit SecA (Escherichia coli (strain K12)) (UniProt P10408); test: Assay to Identify E. coli SecA ATPase Inhibitors; assay type: functional; conditions: 30 µM
# [2] = target: T1, Ubiquitin-activating enzyme e1, putative (Leishmania donovani (strain BPK282A1)) (UniProt E9BSI1); test: Leishmania donovani Ubiquitin Activating Enzyme (LdE1); assay type: functional; conditions: 30 µM
# T1 sequence (whole entry): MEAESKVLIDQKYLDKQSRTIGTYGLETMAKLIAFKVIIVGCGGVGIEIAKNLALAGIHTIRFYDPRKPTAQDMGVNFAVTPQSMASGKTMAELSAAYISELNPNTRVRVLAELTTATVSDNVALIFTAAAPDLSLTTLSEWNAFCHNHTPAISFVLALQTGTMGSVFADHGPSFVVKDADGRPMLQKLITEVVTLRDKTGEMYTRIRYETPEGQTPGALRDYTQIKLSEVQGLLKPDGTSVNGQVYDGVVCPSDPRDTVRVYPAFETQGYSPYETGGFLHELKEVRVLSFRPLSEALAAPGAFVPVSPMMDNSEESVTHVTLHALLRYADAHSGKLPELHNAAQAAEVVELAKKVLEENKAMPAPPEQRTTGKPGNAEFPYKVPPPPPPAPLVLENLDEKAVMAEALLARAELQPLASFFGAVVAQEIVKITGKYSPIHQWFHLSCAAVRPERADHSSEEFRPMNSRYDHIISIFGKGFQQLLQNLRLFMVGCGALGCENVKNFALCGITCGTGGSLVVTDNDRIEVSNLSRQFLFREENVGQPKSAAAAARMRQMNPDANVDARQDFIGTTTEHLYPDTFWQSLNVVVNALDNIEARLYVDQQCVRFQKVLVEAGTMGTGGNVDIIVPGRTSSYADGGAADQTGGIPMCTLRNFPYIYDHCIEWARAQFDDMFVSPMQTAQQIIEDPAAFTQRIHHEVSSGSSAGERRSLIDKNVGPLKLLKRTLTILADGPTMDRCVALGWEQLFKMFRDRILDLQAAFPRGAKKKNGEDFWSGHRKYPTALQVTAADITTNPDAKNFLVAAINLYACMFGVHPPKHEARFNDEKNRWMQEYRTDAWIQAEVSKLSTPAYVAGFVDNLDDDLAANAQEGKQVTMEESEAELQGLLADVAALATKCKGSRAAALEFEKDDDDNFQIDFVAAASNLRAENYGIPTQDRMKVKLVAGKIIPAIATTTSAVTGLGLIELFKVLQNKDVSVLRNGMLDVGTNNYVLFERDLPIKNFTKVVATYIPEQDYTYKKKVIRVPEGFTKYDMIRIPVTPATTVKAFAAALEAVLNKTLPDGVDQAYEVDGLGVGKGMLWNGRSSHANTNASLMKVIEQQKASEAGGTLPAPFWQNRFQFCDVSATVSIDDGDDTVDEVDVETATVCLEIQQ
# [3] = target: Sialic acid-binding Ig-like lectin 9 (Homo sapiens) (UniProt Q9Y336); test: Hs-Siglec9 ALPHAscreen SOP 20170721; conditions: 10 µM
# Trypanosoma cruzi = test: Trypanosoma cruzi phosphomannomutase and mannose-1-phosphate guanylyltransferase assay; assay type: functional; conditions: 10 µM
# [4] = target: T2, Arginase-2, mitochondrial (Homo sapiens) (UniProt P78540); test: in vitro enzyme assay to detect the production of urea directly proportional to the activity of Arginase II; assay type: functional; conditions: 33.3 µM; further: in the data most compounds retested in dose-response had high values
# T2 sequence (whole entry): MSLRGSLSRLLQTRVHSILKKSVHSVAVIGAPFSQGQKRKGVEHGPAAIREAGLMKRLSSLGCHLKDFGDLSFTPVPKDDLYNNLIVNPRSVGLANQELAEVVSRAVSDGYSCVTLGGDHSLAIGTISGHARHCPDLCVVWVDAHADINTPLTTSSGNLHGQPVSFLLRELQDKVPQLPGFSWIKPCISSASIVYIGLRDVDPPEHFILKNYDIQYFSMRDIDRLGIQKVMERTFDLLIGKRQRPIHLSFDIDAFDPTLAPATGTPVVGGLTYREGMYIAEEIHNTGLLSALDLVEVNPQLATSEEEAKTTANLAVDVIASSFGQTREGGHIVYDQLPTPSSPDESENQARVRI
# [5] = target: T3, Proteasome subunit beta (Trypanosoma cruzi) (UniProt O96673); test: Trypanosoma cruzi proteasome chymotrypsin-like activity (TcProtChymo) assay.; further: in the data most compounds retested in dose-response had high values; assay type: functional; conditions: 9.37 µM
# T3 sequence (whole entry): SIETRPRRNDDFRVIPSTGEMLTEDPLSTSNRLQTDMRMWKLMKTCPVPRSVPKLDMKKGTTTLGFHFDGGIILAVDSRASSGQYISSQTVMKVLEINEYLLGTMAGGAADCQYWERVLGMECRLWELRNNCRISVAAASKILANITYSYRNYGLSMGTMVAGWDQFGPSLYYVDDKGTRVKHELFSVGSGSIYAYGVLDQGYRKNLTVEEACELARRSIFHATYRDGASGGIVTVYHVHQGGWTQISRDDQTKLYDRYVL
# Homo sapiens = species on record: Homo sapiens; test: To identify inhibition of the IFN signalling (Jak-Stat) pathway via expression of an eGFP reporter gene under the control of an IFN-stimulated response element (ISRE) containing MxA promoter.; assay type: functional; conditions: 30 µM
# [6] = target: T4, Tyrosyl-tRNA synthetase, putative (Trypanosoma cruzi (strain CL Brener)) (UniProt Q4DSP6); test: Trypanosoma cruzi tyrosyl tRNA synthetase (TcYRS) _High Tyrosine SOP; assay type: functional; conditions: 30 µM; further: in the data most compounds retested in dose-response had high values
# T4 sequence (whole entry): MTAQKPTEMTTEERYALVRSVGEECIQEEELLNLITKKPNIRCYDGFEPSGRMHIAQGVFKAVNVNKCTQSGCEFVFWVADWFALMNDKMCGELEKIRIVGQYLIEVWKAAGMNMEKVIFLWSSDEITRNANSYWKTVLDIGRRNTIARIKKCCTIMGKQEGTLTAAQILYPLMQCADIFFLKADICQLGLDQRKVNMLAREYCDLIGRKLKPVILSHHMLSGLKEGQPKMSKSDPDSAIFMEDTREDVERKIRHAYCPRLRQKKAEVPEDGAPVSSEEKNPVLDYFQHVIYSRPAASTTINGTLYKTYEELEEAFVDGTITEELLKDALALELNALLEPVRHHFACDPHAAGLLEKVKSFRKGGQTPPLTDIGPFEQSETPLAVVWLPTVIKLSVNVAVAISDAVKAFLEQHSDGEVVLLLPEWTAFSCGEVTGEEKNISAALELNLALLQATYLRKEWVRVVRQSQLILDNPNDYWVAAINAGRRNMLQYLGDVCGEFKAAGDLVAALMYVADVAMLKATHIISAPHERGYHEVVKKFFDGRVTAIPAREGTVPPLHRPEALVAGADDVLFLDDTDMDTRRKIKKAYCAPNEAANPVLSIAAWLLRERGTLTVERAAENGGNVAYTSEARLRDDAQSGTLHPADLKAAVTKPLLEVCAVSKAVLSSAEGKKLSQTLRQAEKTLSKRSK
# [7] = target: T4, Tyrosyl-tRNA synthetase, putative (Trypanosoma cruzi (strain CL Brener)); test: Trypanosoma cruzi tyrosyl tRNA synthetase (TcYRS) SOP; assay type: functional; conditions: 30 µM
# [8] = target: Chromo domain-containing protein 1 (Saccharomyces cerevisiae (strain ATCC 204508 / S288c) (Baker's yeast)) (UniProt P32657); test: ScCHD-1 Enzyme Inhibition Assay; assay type: functional; conditions: 30 µM; further: in the data most compounds retested in dose-response had high values
# Chromo domain-containing protein 1 (Saccharomyces cerevisiae (strain ATCC 204508 / S288c) (Baker's yeast)), sequence (P32657 whole entry, the tested form may be a part): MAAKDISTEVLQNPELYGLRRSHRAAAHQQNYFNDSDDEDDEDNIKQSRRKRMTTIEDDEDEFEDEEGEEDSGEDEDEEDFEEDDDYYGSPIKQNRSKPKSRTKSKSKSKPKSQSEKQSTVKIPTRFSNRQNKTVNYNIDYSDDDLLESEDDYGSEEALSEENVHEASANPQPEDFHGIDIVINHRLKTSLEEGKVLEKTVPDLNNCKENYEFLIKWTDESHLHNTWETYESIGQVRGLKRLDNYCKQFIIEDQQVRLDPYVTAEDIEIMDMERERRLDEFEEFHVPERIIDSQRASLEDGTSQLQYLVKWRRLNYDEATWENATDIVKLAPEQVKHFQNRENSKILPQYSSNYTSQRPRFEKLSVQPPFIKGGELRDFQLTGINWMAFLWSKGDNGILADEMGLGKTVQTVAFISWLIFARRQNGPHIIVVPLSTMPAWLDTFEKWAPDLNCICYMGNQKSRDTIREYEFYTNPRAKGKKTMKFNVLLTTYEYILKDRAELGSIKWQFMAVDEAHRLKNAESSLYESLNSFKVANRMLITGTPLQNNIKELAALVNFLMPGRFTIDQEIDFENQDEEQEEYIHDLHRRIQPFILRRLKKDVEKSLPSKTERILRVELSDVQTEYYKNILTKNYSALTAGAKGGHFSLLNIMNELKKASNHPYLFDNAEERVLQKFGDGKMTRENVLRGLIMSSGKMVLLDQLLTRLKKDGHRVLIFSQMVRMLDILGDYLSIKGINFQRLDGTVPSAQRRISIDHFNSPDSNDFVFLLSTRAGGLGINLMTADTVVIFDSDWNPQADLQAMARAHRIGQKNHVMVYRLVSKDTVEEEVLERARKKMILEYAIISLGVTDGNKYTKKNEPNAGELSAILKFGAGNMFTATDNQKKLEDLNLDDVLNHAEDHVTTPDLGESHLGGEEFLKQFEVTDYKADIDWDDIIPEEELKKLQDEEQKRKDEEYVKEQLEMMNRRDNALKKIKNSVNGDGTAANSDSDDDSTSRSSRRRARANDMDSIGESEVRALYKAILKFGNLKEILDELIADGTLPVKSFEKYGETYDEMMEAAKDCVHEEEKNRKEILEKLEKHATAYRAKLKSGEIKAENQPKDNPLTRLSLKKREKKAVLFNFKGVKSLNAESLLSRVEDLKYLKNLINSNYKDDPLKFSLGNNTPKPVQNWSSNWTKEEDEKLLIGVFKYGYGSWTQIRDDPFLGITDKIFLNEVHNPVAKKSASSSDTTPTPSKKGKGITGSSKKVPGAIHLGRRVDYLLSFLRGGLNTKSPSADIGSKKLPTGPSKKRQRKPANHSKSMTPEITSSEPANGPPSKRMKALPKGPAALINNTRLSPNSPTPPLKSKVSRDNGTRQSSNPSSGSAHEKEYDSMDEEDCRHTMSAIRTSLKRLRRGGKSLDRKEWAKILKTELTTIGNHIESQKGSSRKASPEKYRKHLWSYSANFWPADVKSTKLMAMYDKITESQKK
# Sialic acid-binding Ig-like lectin 9 (Homo sapiens), sequence (Q9Y336 whole entry): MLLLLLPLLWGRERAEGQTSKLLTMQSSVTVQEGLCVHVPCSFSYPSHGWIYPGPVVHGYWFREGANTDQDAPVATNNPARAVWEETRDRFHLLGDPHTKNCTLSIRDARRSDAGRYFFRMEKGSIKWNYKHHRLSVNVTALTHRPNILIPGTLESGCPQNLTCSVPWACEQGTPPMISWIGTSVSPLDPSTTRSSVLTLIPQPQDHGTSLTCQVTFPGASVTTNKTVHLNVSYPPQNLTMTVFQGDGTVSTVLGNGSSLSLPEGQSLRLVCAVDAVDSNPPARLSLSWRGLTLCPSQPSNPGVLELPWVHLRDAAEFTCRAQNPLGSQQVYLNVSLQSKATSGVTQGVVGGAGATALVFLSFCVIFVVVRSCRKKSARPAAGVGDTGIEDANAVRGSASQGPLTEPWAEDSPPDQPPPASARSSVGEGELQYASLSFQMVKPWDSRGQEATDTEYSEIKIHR
# Protein translocase subunit SecA (Escherichia coli (strain K12)), sequence (P10408 whole entry): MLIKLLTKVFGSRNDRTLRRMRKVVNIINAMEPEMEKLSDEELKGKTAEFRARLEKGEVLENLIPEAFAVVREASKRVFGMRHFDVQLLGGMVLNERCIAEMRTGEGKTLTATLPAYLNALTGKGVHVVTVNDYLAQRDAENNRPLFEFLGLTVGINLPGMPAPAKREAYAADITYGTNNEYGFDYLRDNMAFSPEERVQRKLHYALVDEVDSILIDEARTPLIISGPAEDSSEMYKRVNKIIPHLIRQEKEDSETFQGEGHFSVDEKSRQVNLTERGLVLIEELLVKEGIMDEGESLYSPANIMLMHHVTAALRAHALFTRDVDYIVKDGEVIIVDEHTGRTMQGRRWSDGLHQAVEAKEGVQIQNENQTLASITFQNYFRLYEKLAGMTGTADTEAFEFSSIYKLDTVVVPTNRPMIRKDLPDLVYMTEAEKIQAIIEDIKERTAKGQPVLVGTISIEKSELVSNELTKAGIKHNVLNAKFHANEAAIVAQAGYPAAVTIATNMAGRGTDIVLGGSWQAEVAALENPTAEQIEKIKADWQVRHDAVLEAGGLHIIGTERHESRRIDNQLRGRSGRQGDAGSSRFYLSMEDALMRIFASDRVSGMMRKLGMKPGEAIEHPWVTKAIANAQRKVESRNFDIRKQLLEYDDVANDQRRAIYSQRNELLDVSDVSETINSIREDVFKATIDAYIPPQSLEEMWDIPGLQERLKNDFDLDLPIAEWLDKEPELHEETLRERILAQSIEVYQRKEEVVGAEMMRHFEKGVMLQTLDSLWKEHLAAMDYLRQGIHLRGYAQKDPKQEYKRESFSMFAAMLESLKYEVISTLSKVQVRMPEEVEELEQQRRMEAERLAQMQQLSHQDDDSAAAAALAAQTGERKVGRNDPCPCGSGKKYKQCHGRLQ
SMILES,Percent Effect [1],Percent Effect [2],Percent Effect [3],Percent Effect (Trypanosoma cruzi),Percent Effect [4],Percent Effect [5],Percent Effect (Homo sapiens),Percent Effect [6],Percent Effect [7],Percent Effect [8]
Cn1ncc(NCc2cccc(COC(C)(C)C)c2)c(Cl)c1=O,-2.67%,8%,4.11%,1.81%,5.32%,3.31%,49.3%,2.63%,10.3%,-8.54%
Cc1nc(C2CCCN(C(=O)COCc3ccccc3Cl)C2)no1 (stereo not given),1.44%,-8%,4.56%,-1.81%,6.21%,-7.72%,10.8%,-1.58%,-5.13%,3.49%
CC(C)C(NC(=O)Cn1ccc(=O)n(C)c1=O)c1ccc(F)cc1 (stereo not given),1.48%,18.2%,-2.41%,-7.09%,5.53%,7.19%,22.3%,6.86%,18.8%,-8.33%
CNc1cncc(C2CCCN2C(=O)c2ccc3oc(C)cc3c2)n1 (stereo not given),-2.25%,12%,-1.38%,3.35%,-1.33%,16.6%,-2.62%,3.17%,7.5%,-26.1%
